Assay outcomes (PubChem BioAssay)
Sampled rows, rich in hits. Any-hit rate of the full collection: about 0.68%.
Mtb hypoxia inh – inhibitors of hypoxia-regulated fluorescent reporter in Mycobacterium tuberculosis; M. tuberculosis hypoxia-regulated fluorescent reporter, fluorescence; fluorescence inhibition, % (test concentration not listed); actives 0.1% (n = 300,000); in the data active means fluorescence inhibition mostly above about 23%, no sharp cut-off; inactive means mostly below about 17%
Sa RN4220 lethal – S. aureus RN4220 growth inhibition. OD600, 16 h. inhibition, % (concentration not given with the values). actives 0.33% (n = 330,000); in the data active means inhibition above about 85%;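 further: plate controls were untreated cells for no effect and reference antibiotic for full effect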
Sa ugtP lethal – kills S. aureus RN4220 lacking UgtP; AID 1259309; growth inhibition, % (no concentration beside the values); S. aureus RN4220 ugtP deletion, OD600 growth, 16 h; actives 0.54% (n = 330,000); in the data active means growth inhibition above about 68%;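 further: plate controls were untreated wells for no effect and antibiotic for full effect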
Active calls of the source: *; nt = not tested or not shown; ! = a repeat was not active.

SMILES | Mtb hypoxia inh | Sa RN4220 lethal | Sa ugtP lethal
CC=CC=CC(=O)Nc1cccc(C2=NOC3(C2)CC(C(N)=O)N(C(=O)C(c2ccccc2)c2ccccc2)C3)c1 (stereo not given) | 4 | 4 | -16
CCCC(=O)NC(c1cccs1)c1cc([N+](=O)[O-])c2cccnc2c1O (stereo not given) | 15 | 80 | 91*
O=C(Nc1ccc(Cl)c(Cl)c1)N1CCCCCC1 | 0 | -5 | -8
CCCCN(CCCC)S(=O)(=O)c1ccc(C(=O)Nc2nnc(CSC)o2)cc1 | nt | 112* | 99*
CC(C)(C)OC(=O)NC(COCc1ccccc1)C(=O)NC(CO)C(O)C1CC1C(=O)NC1CCCCC1 (stereo not given) | -2 | 5 | 6
COc1ccc2[nH]c3c(C)c4ccncc4c(C)c3c2c1 | nt | 98* | 96*
CCCCCCc1cc2cc(-c3nnc(-c4cc(OC)c(OC)c(OC)c4)o3)c(=O)oc2cc1O | -10 | 3 | 18
CC(C)=CCc1c(O)cc(O)c2c(=O)c3c(CC=C(C)C)c(O)ccc3oc12 | nt | 100* | 100*
O=C(CC=NOCc1ccc(Cl)cc1Cl)Nc1ccccc1 | 11 | 0 | -12
O=C(Nc1ccc(S(=O)(=O)N2CCOCC2)cc1)c1cccs1 | nt | 1 | -1
C(=NN(c1ccccc1)c1ccccc1)c1ccc2c(c1)OCO2 | 4 | -2 | 95*
CCOc1ccc(CNC(=S)NN=Cc2ccncc2)cc1 | 1 | 4 | 0
COc1cccc(-c2c(-c3cc(OC)cc(OC)c3)n(C)c3ccc(-c4cnc(OC)nc4)cc23)c1 | 15 | 2 | 7
CC(=O)c1nn(-c2ccccc2)cc1C(=O)c1ccc(C)cc1 | 0 | 3 | -1
N#Cc1c(N)nc2c(c1-c1ccccc1)CCCC2 | 5 | 3 | 11
Cc1cccc(NC(=O)c2ccc(C(=O)c3ccccc3)cc2)n1 | 9 | 2 | 6
Cc1nc(SCc2ccc(F)cc2)c2oc3ccccc3c2n1 | nt | 10 | -15
Cc1nn(-c2ccc(Cl)cc2)c(=O)c2ccccc12 | 13 | 5 | 8
CCCOC(=O)c1ccc(Oc2cn[nH]c2-c2ccc(OCC)cc2O)cc1 | 1 | -14 | 0
O=C(NN=Cc1cccc(F)c1)c1c(O)c2ccccc2[nH]c1=O | -2 | 99* | 100*
COC(=O)C1=C(c2cccc(C#N)c2)CC2CCC1N2C(=O)NC(C)C (stereo not given) | 4 | 5 | -1
CC(=O)c1ccc(NC(=S)Nc2ccc(Br)c(Cl)c2)cc1 | 7 | 100* | 100*
CC(=NNC(=O)CNC(=O)C(c1ccccc1)c1ccccc1)c1ccccc1 | 5 | 4 | 6
O=C(CC1CC=CCC(Cc2ccc(F)cc2)C(=O)OCC2CCCN2C1=O)NCCO (stereo not given) | 10 | 7 | 1
CCCCCNC(=O)c1cn(CC)c2cc(N3CCN(C)CC3)c(F)cc2c1=O | 23 | -2 | 8
SMILES | Mtb hypoxia inh | Sa RN4220 lethal | Sa ugtP lethal
CC(C)CC(=O)NC(=S)Nc1ccccc1C(F)(F)F | 3 | 1 | 71
O=S(=O)(N=C(Nc1cccc2ccccc12)c1ccccc1)c1cccs1 | -6 | 3 | 4
O=S(=O)(N(Cc1ccccc1)C(CO)Cc1ccccc1)N(Cc1ccccc1)C(CO)Cc1ccccc1 (stereo not given) | 6 | 5 | 3
O=c1oc2ccccc2nc1/C=C(\O)c1ccccc1 | 46* | 5 | -3
Cc1cc(C)c2c(c1)cc(C)c1nnc(SCC(=O)N3CCCc4ccccc43)n12 | 13 | 11 | 96*
Cc1cc(C(=O)NN=Cc2cc([N+](=O)[O-])cc(C)c2O)n[nH]1 | 6 | 13 | 6
O=C(Nc1nnc(-c2ccc(Cl)cc2)o1)Nc1ccccc1Cl | 2 | 68 | 0
COC(=O)c1cccc(C23CC4(C2)C(CN(C)C4c2ccccc2)C3c2ccc(C(F)(F)F)cc2)c1 (stereo not given) | 12 | 5 | -2
COC(=O)NN=C(C)c1cccc(C(F)(F)F)c1 | 6 | 8 | -3
Cc1nc(SCC(=O)Nc2ccc3c(c2)OCCO3)c2oc3ccccc3c2n1 | 6 | 5 | 90*
CCN1CCN(c2ccc(NC(=O)c3ccc([N+](=O)[O-])o3)cc2Cl)CC1 | 11 | 100* | 99*
OCC#CCSc1nnc(-c2cccc3ccccc23)o1 | 54* | 9 | -5
CC(=NNc1ccc([N+](=O)[O-])cc1)c1ccc(C)cc1C | 1 | -14 | -12
CCOC(=O)C1CCCN(c2c(C(=O)c3ccccc3)cnc3ccccc23)C1 (stereo not given) | -1 | 2 | 69
CC1CCC(C(C)C)C(OC(=O)Cn2nnc3c(cnn3-c3ccccc3)c2=O)C1 (stereo not given) | 0 | 24 | 3
CN1CC2C3C(=O)N(Cc4ccccc4)C(=O)C3[C@](Cc3ccccc3)(C1=O)N2C(=O)c1ccc(Br)cc1 (stereo not given in full) | 14 | 3 | 6
CC(C)(C)OC(=O)NN=Cc1ccc(C(=O)O)cc1 | 12 | 5 | 6
O=C(NN=Cc1c(O)ccc2ccccc12)C1CC1 | 8 | 73 | 90*
CC(=O)N1CCc2c(sc(NC(=O)c3ccc([N+](=O)[O-])o3)c2C#N)C1 | 40* | 16 | 90*
O=C(NCCn1c(C(F)(F)F)nc2ccccc21)C1CCCN1c1nc(CN2CCCCC2)cs1 (stereo not given) | 18 | 8 | 0
CC(C)Sc1cc(N2CCOCC2)nc(-c2ccc(Cl)cc2)n1 | 14 | 6 | 2
COc1ccc(N2C(=O)N3C(c4ccc(Br)cc4)C4C(=O)N(C(C)(C)C)C(=O)C4[C@]3(Cc3ccccc3)C2=O)cc1 (stereo not given in full) | -7 | 9 | 5
CC1(C)OC2C(CO)OC(n3cnc4c(N)ncnc43)C2O1 (stereo not given) | 7 | 4 | 0
CC(C)CC(NC(=O)c1nc[nH]c1C(=O)N1CCc2ccccc2C1)C(=O)OC(C)(C)C (stereo not given) | 3 | 5 | -12
O=C(CC1CC=CCCC(Cc2ccc(F)cc2)C(=O)OCCNC1=O)NCCO (stereo not given) | 0 | -1 | 0
SMILES | Mtb hypoxia inh | Sa RN4220 lethal | Sa ugtP lethal
CC(=O)OCC1=C(C(=O)O)N2C(=O)C(NC(=O)CCn3nc(C)c(Cl)c3C)C2SC1 (stereo not given) | nt | 99* | 99*
CCOc1ccc2nc(N3CCCCCC3)sc2c1 | 14 | 7 | 50
O=C(CSc1nc2ccccc2s1)N1c2ccccc2Sc2ccc(Cl)cc21 | 9 | -3 | 15
CC[n+]1ccccc1/C=C/c1ccc(N(C)C)cc1 | nt | 2 | 7
O=C(Nc1ccc(OCC(F)(F)C(F)F)c(C(F)(F)F)c1)c1ccccc1 | nt | -12 | -5
CC(C)c1ccc(-n2c(O)c(/C=N/NC(=O)c3ccncc3)c(=O)[nH]c2=O)cc1 | 10 | 5 | 0
CSC(=C[N+](=O)[O-])Nc1ccc(C)cc1 | 8 | 5 | -6
Cc1onc(-c2c(Cl)cccc2Cl)c1C(=O)N[C@@H]1C(=O)N2[C@@H]1SC(C)(C)[C@@H]2C(=O)O | -12 | 2 | 3
O=C(Nc1nnc(C2=COCCO2)o1)c1cccc(Br)c1 | 3 | 92* | 99*
Cc1ccc(C)c(N2CCN(C(=O)c3ccc(CS(=O)Cc4cccc(Cl)c4)o3)CC2)c1 (stereo not given) | 1 | 1 | 98*
